# High-throughput results as filed in PubChem BioAssay.
# JMJD2A Tudor: inhibitors of human JMJD2A Tudor domain; AlphaScreen JMJD2A-Tudor / H3K4me3 peptide binding; Potency, µM (titrated, usually from 114 µM), most hits filed as inhibitors; actives 4.4% (n = 390,000); note: nearly all actives have a fitted effect of over 50% in size
# G9a block: G9a (human) methyltransferase inhibition; Q96KQ7; actives 8.8% (n = 350,000); Potency, µM (highest dose often 102 µM), actives largely listed as inhibitors; AID 504332; G9a H3K9 monomethylation, AlphaScreen, 2 h; note: nearly all actives have a fitted effect of over 75% in size
# Target sequence (Q96KQ7 913-1193 limits assumed): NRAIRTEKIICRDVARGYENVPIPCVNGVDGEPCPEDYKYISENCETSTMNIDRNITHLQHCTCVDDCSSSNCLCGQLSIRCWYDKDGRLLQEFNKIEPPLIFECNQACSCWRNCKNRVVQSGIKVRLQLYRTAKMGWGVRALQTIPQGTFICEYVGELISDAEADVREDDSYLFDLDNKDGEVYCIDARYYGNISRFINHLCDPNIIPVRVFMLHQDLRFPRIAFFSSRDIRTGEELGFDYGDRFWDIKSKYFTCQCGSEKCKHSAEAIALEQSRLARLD
#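 G9a (20 nM) was preincubated 15 min with compound, then reacted 2 h at room temperature with 500 nM biotin-H3K9 peptide and 20 µM SAM. Monomethyl-H3K9 detected by AlphaScreen using anti-H3K9me1 antibody.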
# L3MBTL1 block: blocks human L3MBTL1 | actives 0.66% (n = 230,000) | Q9Y468 | Potency, µM (doses to about 57.1 µM), actives largely listed as inhibitors | AlphaScreen L3MBTL1–H3K9me1 peptide binding; note: nearly all actives have a fitted effect of over 60% in size
#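 L3MBTL1 50 nM + b-AHA-H3(1-15)K9me1 75 nM, 30 min RT; compound added, 30 min RT; streptavidin donor/Ni-chelate acceptor beads 10 ug/mL each final, 30 min RT dark; AlphaScreen read.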
# HP1b binding inh: blocks HP1-beta chromodomain binding to methylated histone tails; AlphaScreen HP1-beta / biotin-H3K9me3 peptide binding; Potency, µM (doses to about 114 µM), most hits filed as inhibitors; actives 0.56% (n = 390,000); note: nearly all actives have a fitted effect of over 70% in size
# Target sequence (P83916 whole entry, looked up): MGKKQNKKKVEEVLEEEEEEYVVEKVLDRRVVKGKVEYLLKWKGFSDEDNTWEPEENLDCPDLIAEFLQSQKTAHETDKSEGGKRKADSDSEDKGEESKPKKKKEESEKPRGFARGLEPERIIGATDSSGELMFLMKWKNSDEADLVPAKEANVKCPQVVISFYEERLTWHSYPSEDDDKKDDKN
#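 Compound inhibition of the preformed complex between 50 nM HP1-beta and 50 nM biotinylated H3K9me3 peptide was read by AlphaScreen. Buffer was PBS pH 7.4 with 0.01% Tween-20. Incubations ran 30 min at room temperature, with 10 ug/mL donor/acceptor beads.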
# Sfp inh: blocks B. subtilis Sfp PPTase activity. Q9F4F7. Potency, µM, actives largely listed as inhibitors. actives 3.5% (n = 310,000). Biochemical Sfp PPTase activity, qHTS. AID 1490;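 note: the enzyme is Sfp with the accession as filed and its product quenches rhodamine fluorescence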
#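 Reaction rates are the 30-min fluorescence difference (ex 525, em 598 nm) in wells containing 15 nM Sfp, 5 uM rhodamine-CoA and 12.5 uM BHQ-2-YbbR at pH 7.6 with 10 mM MgCl2.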
# BAZ2B block: blocks human BAZ2B | AlphaScreen BAZ2B-H3K14Ac peptide displacement | actives 4.4% (n = 360,000) | Potency, µM (series often up to 114 µM), usual class: inhibitors; note: nearly all actives have a fitted effect of over 60% in size
#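 AlphaScreen displacement of biotin-H3(5-23)K14Ac peptide (50 nM final) from BAZ2B (50 nM final) in PBS pH 7.4, 0.01% Tween-20; complex preformed 30 min RT, then compounds (top 110 uM) 30 min RT, beads 20 min dark.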
# A number is an active result; 0 = inactive; ? = inconclusive; - = no result given; ! = not active in a repeat; [ ] = dose if it differs, or a comment. Only some compounds are listed: those with a hit (about 12% of all), similar ones and a draw of the others. Calls come from the whole dose curve; as a rule, active = well fitted curve in the direction sought with a large enough effect; inconclusive = small, poorly fitted or top-dose-only effect, or another doubt; inactive = no such curve, though single readings can be large; an effect the other way counts as inactive or inconclusive.
SMILES,JMJD2A Tudor,G9a block,L3MBTL1 block,HP1b binding inh,Sfp inh,BAZ2B block
O=C1CC(=O)N(Cc2ccccc2)C(=O)N1,0,-,-,0,-,-
CC(Cc1ccccc1)NC(N)=O (centres undefined),0,?,0,0,0,0
COc1ccc(Cn2c(O)c(C=NCCN3CCOCC3)c(=O)[nH]c2=O)cc1,0,40µM,0,0,0,0
CCOc1cc(/C=C2/C(=O)NC(=O)N(c3ccc(CC)cc3)C2=O)ccc1OC(=O)c1cccs1,79µM,0[0.501 µM],0,0,79µM,50µM
O=C1NC(=S)N(c2ccccc2)C(=O)/C1=C/c1ccco1,3.2µM,0[0.501 µM],0[2.29 µM],2.8µM,22µM,20µM
COc1cc(C(=O)N2C[C@H]3C[C@@H](C2)c2cccc(=O)n2C3)cc(OC)c1OC,0,0[12.7 µM],-,0,0,0
CCCN1CCO[C@@H]2c3cc(O)ccc3OC[C@@H]21,-,-,-,-,56µM,-
CCOC(=O)CCCCCNC(=O)c1c(O)[nH]c(=O)[nH]c1=O,79.4µM,-,-,0,-,-
Cc1ccc(-c2nnc(Nc3ccc(OC(F)(F)Cl)cc3)c3ccccc23)cc1S(=O)(=O)NC(C)(C)CO,0,?,-,0,-,0
CCOc1c(Cl)cc(CNCCc2c[nH]c3ccccc23)cc1OC,?,?,0,0,56µM,?
O=C1CC(=O)N(c2ccc3c(c2)OCO3)C(=O)N1,0[11.4 µM],?,0[11.4 µM],0,0,0
O=c1cccc2n1CC1CC2CN(Cc2c(F)cccc2Cl)C1 (centres undefined),56µM,45µM,0,0,0,?
Cc1ccccc1NC1=NCC(C)S1 (centres undefined),0,0,0,0,0,0
C=C1C(O)C2OC3(CCC(/C=C/C(C)C4CC(C)=CC5(OC(CC(C)(O)C(=O)O)CCC5O)O4)O3)CCC2OC1C(O)CC(C)C1OC2(CCCCO2)CCC1C (centres undefined),-,0[2.33 µM],-,-,0,-
CCOC(=O)CC(SP(=S)(OC)OC)C(=O)OCC (centres undefined),-,?,-,-,40µM,-
O=c1c2ccccc2nc2n1CCS2(=O)=O,0,?,-,0,0,0
COc1ccc(OC)c(-n2c(O)c(C=NCCN3CCNCC3)c(=O)[nH]c2=S)c1,0,0,-,0,0,0
CC(C)(C)OC(=O)N1CC(O)CC1C(=O)OCC(=O)c1ccc(-c2ccccc2)cc1 (centres undefined),?,?,-,0,0,0
CC1[C@H]2Cc3ccc(O)cc3[C@]1(C)CCN2CCc1ccccc1 (some centres undefined),0,-,?,0,-,-
Clc1ccccc1CN1CCN(c2cccc3[nH]ccc23)CC1,?,28.2µM,0,?,0,39.8µM
CCOc1cc(CNCCc2c[nH]c3ccccc23)cc(Cl)c1OCC,?,?,0,0,0,?
Cc1ccc(N2C(=O)NC(=O)/C(=C\c3ccsc3)C2=O)cc1C,-,?,0,-,50µM,0
O=C1CN=C(c2ccccc2Cl)c2cc(Cl)ccc2N1Cc1cccc(Cl)c1,0,0,-,0,-,0
CNC(=O)Oc1ccc2c(c1)[C@]1(C)CCN(C)[C@@H]1N2C,0,45µM!,0,0,0,0
Cc1ccccc1N1C(=O)NC(=O)/C(=C\c2ccc3c(c2)CCCN3Cc2ccccc2)C1=O,50µM,10µM,?,?,79µM,35µM
SMILES,JMJD2A Tudor,G9a block,L3MBTL1 block,HP1b binding inh,Sfp inh,BAZ2B block
CN1CCN(Cc2cc3c(cc2[N+](=O)[O-])OCO3)CC1,0,-,0,0,0,0
CNC(C(=O)c1ccccc1)C(OC)c1cccc([N+](=O)[O-])c1 (centres undefined),0,56µM,0,0,0,0
CCOC(=O)c1c(C)n(Cc2ccccc2)c2ccc(O)cc12,?,32µM,0,0,50µM,?
C[C@@H]1CO1,-,-,-,-,0,-
N#CC1c2ccccc2-n2nncc2CN1S(=O)(=O)c1cc(Cl)cc(Cl)c1 (centres undefined),89µM,-,-,0,-,-
COc1cc(-c2ccc(N)c(OC)c2)ccc1N,?,0[0.501 µM],0,?,-,50µM
CN(C(=O)Cc1ccccc1)[C@H](CN1CCCC1)c1ccccc1,-,0,-,-,0,-
COc1ccccc1NC(=O)Cn1c(=O)n(-c2cccc(Cl)c2)c(=O)c2sc3ccccc3c21,0,0,-,0,-,0
CCc1ccc(NC(=O)c2ccc(F)c(S(=O)(=O)N3CCC4(CC3)OCCO4)c2)cc1,0,0,-,0,-,0
O=C1NC(=O)N(c2ccccc2)C(=O)/C1=C/c1ccoc1,0,40µM,?,0,?,?
CP(=O)(Nc1ccc(Cl)cc1)c1nc2c(s1)CCCC2 (centres undefined),0,39.8µM,-,0,0,0
O=c1cccc2n1CC1CC2CN(Cc2cccc(Cl)c2Cl)C1 (centres undefined),0,?,0,0,0,0
CN(C)CCc1nc2ccccc2c(=O)n1-c1ccccc1,-,0[12.7 µM],0[11.4 µM],-,0,0
CN(CC(=O)Nc1ccc(N2CCOCC2)cc1)CC(=O)Nc1cccc(C#N)c1,0,?,0,0,0,?
CCC1C=CC=CC[C@H](C)[C@@H](O)[C@](C)(O)C(=O)[C@@H](C)[C@H](O)[C@@H](C)C(=O)[C@H](C)[C@@H](O)[C@H](C)C=CC(=O)OC2[C@@H](C)C(CC1)OC1(CC[C@@H](C)C(C[C@H](C)O)O1)[C@@H]2C (some centres undefined),-,0[12.7 µM],0,-,-,0
O=[N+]([O-])c1ccc2c(c1)Cc1cc(O)ccc1-2,0,-,-,0,-,-
CNCCc1ccc(O)c(O)c1,0,31.6µM,-,?,56.2µM,-
Nc1ccc2c(c1)Cc1ccccc1-2,?,?,0,?,0,50.1µM
Oc1ccc(/C=N/NP(=S)(c2ccccc2)c2ccccc2)c(O)c1O,?,?,-,0,40µM,?
CC(C)CN1CC2(CCN(C(=O)Oc3ccccc3)CC2)C1,-,0[12.7 µM],-,-,0,-
CC[C@H](Oc1ccc(Cl)cc1)C(=O)OC1C[C@H]2CC[C@@H](C1)N2C (some centres undefined),-,-,-,-,0,-
O=C1Nc2ccccc2Sc2ccccc21,0,0,?,0,0,0
CCCC1(CCO)C(=O)NC(=S)NC1=O,20µM,-,-,0,-,-
CCCN(CCC)[C@@H]1CCc2c(F)ccc(O)c2C1,-,50µM,-,-,-,-
C=CCOC(Cn1ccnc1)c1ccc(Cl)cc1Cl (centres undefined),0,0[12.7 µM],0,0,0,0
CCCCCCC(=O)O[C@H]1CC[C@H]2[C@@H]3CCC4CC(=O)C=C(C)[C@]4(C)[C@H]3CC[C@]12C (some centres undefined),-,0[12.7 µM],-,-,0,-
COc1ccc2c(c1)C13CCCCC1C(C2)N(C)CC3 (centres undefined),-,0[12.7 µM],-,-,-,-
